The record followed here is PubChem BioAssay.

One assay addresses Albumin (Bos taurus) (UniProt P02769). Kind of assay: bovine serum albumin binders on microarray, profiling panel, artefact control for SMM control protein annotation, biochemical, small-molecule microarray, Alexa647 label, 635/667 nm fluorescence (AID 1118).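 Note: score merges 667 nm emission intensity and signal-to-noise per printed compound spot.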 The conditions noted are these: BSA-A647 binding, fluorescence 635 nm, higher = more signal.
The nature of assay [1]: small-molecule microarray binders of probe aXIP, primary screen, biochemical, NeuroSMM set, 635/667 nm fluorescence (AID 1119).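 Note: probe is the protein aXip251-270 applied at 1 µg/mL to compound-printed slides; binding of probe to printed compounds measured as 667 nm fluorescence plus signal to noise.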 The conditions noted are these: higher = more signal, called active from +8 up or from −8 down unless noted.
Assay [2] is described as follows: small-molecule binders of probe aNOTCH3, primary screen, biochemical, small-molecule microarray, 635/667 nm fluorescence (AID 1120).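 Note: probe is a biotin-tagged antibody raised against NOTCH3 rather than NOTCH3 protein; score merges spot fluorescence near 667 nm with spot signal to noise.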 As to conditions: higher = more signal; small-molecule microarray, probe aNOTCH3, fluorescence unless noted.
Assay [3] can be described thus: small-molecule binders of probe aNOTCH2, primary screen, biochemical, small-molecule microarray, 635/667 nm fluorescence (AID 1121).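 Note: score merges feature fluorescence read at 667 nm with its signal to noise.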 As to conditions: higher = more signal; small-molecule microarray, probe aNOTCH2, fluorescence unless noted.
The target of assay [4] is Carbonic anhydrase 2 (Homo sapiens) (UniProt P00918). The assay is described as follows: CAII small-molecule binders, profiling panel, biochemical, small-molecule microarray, Alexa647-labelled CAII (AID 1122). The conditions noted are these: CAII-A647 binding fluorescence, higher = more signal.
Assay [5] can be described thus: COS7 lysate on small-molecule microarray, probe aHis, 635 nm (AID 1123).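 Note: z-score combines 667nm fluorescence intensity with signal-to-noise per printed compound spot.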 As to conditions: higher = more signal; small-molecule microarray, COS7 cell lysate, probe aHis, fluorescence unless noted.
Assay [6] is described as follows: compound binding in COS7 lysate, probe aLAP1, primary screen, cell lysate, small-molecule microarray (AID 1124).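 Note: lysate comes from COS7 cells expressing LAP1 and is applied at 0.3 µg/mL; score merges spot fluorescence near 667 nm with signal-to-noise over triplicate slides.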 The conditions noted are these: higher = more signal; small-molecule microarray, COS7 cell lysate, probe aLAP1, fluorescence unless noted.
The next assay concerns Sam68 (KHDRBS1). Kind of assay: Sam68 small-molecule binders, primary screen, biochemical, small-molecule microarray, 635 nm fluorescence (AID 1125).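 Note: score merges 667 nm channel intensity with signal to noise over triplicate slides.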 As to conditions: small-molecule microarray binding, higher = more signal.
Assay [7] concerns Chordin-like protein 2 (CHRDL2). Kind of assay: CHRDL2 small-molecule binders, primary screen, biochemical, small-molecule microarray, 635 nm fluorescence (AID 1126).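 Note: printed compound slides probed with Chrdl2 protein at 4 µg/mL for 1 h at 4 C; score merges 667 nm emission intensity with signal to noise over three replicate slides.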 As to conditions: small-molecule microarray binding, fluorescence 635 nm; higher = more signal.
Assay [8] has as its target Concanavalin-A (Canavalia ensiformis) (UniProt P02866). The assay is described as follows: ConA small-molecule binders, primary screen, artefact control for SMM control protein annotation, biochemical, small-molecule microarray, Alexa647 label, 635 nm (AID 1127).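 Note: z combines 667 nm emission intensity with signal-to-noise across three replicate slides.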 As to conditions: ConA-A647 binding fluorescence, higher = more signal.
Assay [9] in a line: anti-His antibody binders, primary screen, artefact control for SMM control protein annotation, biochemical, small-molecule microarray, 635 nm fluorescence (AID 1128).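 Note: score merges feature fluorescence with signal-to-noise for each printed compound spot.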 The conditions noted are these: anti-His Alexa647 antibody binding, higher = more signal.
Assay [10] relates to Human papillomavirus type 1a E7 protein (residues 1-88). Kind of assay: HPV1a E7 small-molecule binders, primary screen, biochemical, small-molecule microarray, residues 1-88, 635 nm (AID 1129). The conditions noted are these: small-molecule microarray binding, fluorescence 635 nm; higher = more signal.
The target in assay [11] is Focal adhesion kinase 1 (Homo sapiens) (UniProt Q05397). The assay is described as follows: small-molecule microarray binders of FAK, primary screen, biochemical, 635/667 nm fluorescence, BSA, DTT (AID 1130).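 Note: composite of spot emission at 667 nm and signal to noise over triplicate slides.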 The conditions noted are these: PTK2 binding, 635 nm fluorescence, higher = more signal.
Assay [12] deals with Fibrinogen (Alexa647-labelled). The assay is described as follows: fibrinogen binders on compound microarrays, profiling panel, artefact control for SMM control-protein annotation, biochemical, small-molecule microarray, 635/667 nm fluorescence (AID 1131).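 Note: z-score merges 667 nm fluorescence with per-spot signal-to-noise over triplicate slides.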 As to conditions: fibrinogen-A647 binding fluorescence, higher = more signal.
Assay [13] addresses Follistatin (Homo sapiens) (UniProt P19883). The assay is described as follows: follistatin binders on small-molecule microarrays, primary screen, biochemical, small-molecule microarray, 635/667 nm fluorescence (AID 1132). As to conditions: FST binding, 635 nm fluorescence, higher = more signal.
Assay [14] addresses Fibroblast growth factor 2 (Homo sapiens) (UniProt P09038). The assay is described as follows: FGF2 binders on small-molecule microarrays, primary screen, biochemical, small-molecule microarray, 635/667 nm fluorescence (AID 1133). The conditions noted are these: small-molecule microarray binding, FGF2, fluorescence 635/667; higher = more signal.
Assay [15] in a line: mitochondrial membrane potential change in A549 cells, profiling panel, cell-based, JC-1 fluorescence, basal, 24 h, 100 nL (AID 1138).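 Note: A549 lung adenocarcinoma cells under basal conditions with no added stimulus; test concentration not given here.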 The conditions noted are these: higher = more signal.
The subject of a further assay is Lefty1. Kind of assay: Lefty1 binders on small-molecule microarrays, primary screen, biochemical, small-molecule microarray, 635/667 nm fluorescence (AID 1139). As to conditions: small-molecule microarray binding, fluorescence 635/667; higher = more signal.
Assay [16] has as its system wheat germ agglutinin (Triticum aestivum), Alexa647-labelled. Kind of assay: wheat germ agglutinin binders on compound microarrays, profiling panel, artefact control for SMM control-protein annotation, biochemical, small-molecule microarray, 635/667 nm fluorescence (AID 1140).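 Note: score merges 667 nm feature emission with signal to noise over triplicate slides.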 As to conditions: WGA-A647 binding, 635 nm fluorescence, higher = more signal.
The target of assay [17] is Luciferin 4-monooxygenase (Photinus pyralis) (UniProt P08659). The assay is described as follows: firefly luciferase enzyme inhibitors, primary screen, biochemical, luminescence, purified enzyme, 2006 set (AID 1141).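 Note: cell-free assay with purified firefly luciferase at 100 ng per well in PBS; test concentration not given here.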 The conditions noted are these: SteadyGlo luminescence, 30 min; higher = more signal, called active from +8 up or from −8 down unless noted.

Each structure is given as a SMILES string. The source made the active and inactive calls.

Concanavalin-A (Canavalia ensiformis), sequence (P02866 whole entry, looked up): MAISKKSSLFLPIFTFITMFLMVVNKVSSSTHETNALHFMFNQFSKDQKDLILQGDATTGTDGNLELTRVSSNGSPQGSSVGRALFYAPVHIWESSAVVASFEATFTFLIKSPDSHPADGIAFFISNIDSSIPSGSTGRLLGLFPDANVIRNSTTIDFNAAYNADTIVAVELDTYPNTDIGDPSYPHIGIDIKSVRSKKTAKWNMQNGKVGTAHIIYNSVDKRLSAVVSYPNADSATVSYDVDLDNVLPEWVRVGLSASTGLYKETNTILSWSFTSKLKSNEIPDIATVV
Fibroblast growth factor 2 (Homo sapiens), sequence (P09038 whole entry, looked up): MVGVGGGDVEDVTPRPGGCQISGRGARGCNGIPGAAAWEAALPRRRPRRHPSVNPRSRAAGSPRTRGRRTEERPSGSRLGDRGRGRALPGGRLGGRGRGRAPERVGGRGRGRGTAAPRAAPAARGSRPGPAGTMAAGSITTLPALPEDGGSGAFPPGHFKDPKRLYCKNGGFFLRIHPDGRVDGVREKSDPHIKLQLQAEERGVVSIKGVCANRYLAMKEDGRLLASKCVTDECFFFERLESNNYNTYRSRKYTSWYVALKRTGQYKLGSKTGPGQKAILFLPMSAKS
Albumin (Bos taurus), sequence (P02769 whole entry, looked up): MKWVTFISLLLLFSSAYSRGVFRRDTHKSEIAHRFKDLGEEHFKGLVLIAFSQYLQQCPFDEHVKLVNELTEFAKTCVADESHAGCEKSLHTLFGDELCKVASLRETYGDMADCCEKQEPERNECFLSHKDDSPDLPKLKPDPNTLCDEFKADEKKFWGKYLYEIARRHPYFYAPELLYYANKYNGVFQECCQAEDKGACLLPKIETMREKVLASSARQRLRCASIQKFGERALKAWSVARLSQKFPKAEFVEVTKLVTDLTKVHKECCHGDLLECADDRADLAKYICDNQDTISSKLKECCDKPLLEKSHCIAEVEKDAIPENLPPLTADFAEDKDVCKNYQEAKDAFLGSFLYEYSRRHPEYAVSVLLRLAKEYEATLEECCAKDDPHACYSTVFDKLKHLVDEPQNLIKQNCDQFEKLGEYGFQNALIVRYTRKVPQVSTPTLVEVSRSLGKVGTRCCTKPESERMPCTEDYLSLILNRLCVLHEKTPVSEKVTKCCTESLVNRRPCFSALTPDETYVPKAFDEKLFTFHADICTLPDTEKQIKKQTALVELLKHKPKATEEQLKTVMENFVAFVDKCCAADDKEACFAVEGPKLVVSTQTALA
Follistatin (Homo sapiens), sequence (P19883 whole entry, looked up): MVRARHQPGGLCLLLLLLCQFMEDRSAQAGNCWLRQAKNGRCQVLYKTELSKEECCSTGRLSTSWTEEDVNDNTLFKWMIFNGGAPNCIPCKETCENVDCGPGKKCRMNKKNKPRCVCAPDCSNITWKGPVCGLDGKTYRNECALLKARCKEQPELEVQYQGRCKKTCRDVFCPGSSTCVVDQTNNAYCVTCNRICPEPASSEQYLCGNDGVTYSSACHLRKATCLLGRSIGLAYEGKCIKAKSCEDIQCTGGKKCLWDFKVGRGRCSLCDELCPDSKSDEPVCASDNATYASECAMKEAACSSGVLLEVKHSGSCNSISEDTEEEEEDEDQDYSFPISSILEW
Luciferin 4-monooxygenase (Photinus pyralis), sequence (P08659 whole entry, looked up): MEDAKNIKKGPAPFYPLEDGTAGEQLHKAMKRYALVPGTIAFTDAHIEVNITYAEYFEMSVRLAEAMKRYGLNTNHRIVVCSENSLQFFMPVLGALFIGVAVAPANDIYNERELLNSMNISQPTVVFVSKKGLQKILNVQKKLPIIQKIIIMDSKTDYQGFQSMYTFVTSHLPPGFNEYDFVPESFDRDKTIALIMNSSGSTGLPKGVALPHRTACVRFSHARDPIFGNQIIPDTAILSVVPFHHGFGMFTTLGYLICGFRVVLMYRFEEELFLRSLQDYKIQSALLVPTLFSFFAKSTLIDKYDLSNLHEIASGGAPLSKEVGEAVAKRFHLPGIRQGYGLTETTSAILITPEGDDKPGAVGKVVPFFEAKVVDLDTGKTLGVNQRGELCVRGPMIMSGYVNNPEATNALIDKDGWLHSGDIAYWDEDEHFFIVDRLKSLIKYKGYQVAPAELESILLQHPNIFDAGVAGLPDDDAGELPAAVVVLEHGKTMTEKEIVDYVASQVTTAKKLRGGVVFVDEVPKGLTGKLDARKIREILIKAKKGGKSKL
Focal adhesion kinase 1 (Homo sapiens), sequence (Q05397 whole entry, looked up): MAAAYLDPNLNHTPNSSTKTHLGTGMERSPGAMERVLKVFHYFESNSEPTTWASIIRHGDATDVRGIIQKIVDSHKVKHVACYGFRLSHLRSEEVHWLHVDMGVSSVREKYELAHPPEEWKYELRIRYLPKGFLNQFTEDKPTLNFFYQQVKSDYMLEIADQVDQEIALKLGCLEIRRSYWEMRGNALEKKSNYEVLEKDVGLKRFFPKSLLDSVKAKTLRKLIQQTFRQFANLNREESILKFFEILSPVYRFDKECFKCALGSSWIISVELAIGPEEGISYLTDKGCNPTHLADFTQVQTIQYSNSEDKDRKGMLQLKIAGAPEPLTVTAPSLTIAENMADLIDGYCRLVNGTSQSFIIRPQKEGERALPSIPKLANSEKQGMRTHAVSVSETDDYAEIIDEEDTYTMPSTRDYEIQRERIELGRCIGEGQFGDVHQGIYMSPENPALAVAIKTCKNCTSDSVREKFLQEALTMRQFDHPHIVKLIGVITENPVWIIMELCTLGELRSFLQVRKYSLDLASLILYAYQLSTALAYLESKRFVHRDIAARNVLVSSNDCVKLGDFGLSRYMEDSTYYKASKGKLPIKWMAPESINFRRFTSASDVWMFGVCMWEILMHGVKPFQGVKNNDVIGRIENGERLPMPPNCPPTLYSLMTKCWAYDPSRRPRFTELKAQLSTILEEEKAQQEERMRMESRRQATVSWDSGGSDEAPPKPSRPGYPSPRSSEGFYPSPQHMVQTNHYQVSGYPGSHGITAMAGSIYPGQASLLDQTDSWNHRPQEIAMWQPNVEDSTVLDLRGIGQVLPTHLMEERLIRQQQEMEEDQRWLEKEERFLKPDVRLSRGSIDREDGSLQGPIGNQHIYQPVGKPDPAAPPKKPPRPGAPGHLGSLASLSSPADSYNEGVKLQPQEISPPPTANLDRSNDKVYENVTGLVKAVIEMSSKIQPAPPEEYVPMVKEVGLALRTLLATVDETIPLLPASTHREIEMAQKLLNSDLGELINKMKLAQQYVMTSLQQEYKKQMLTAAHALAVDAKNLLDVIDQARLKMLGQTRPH

Turning to `CCCC=C(CCC)[C@@H](NP(=O)(c1ccccc1)c1ccccc1)c1ccccc1`, the composite z-score is 0.377 with Albumin (Bos taurus); 0.0873 in assay [2]; -0.053 in assay [3]; -0.0222 in assay [4]; 0.122 in assay [5]; -0.264 in assay [6]. Moreover, the composite z-score with Sam68 (KHDRBS1) was 0.986; in [7], -0.141; in assay [8], 1.07; in assay [9], 0.0583; in assay [10], 1.03; in [11], 0.206. Also, the composite z-score amounted to 0.819 in [12]; 0.139 in assay [13]; 0.407 in [14]; 0.169 in the assay with Lefty1; 0.207 in assay [16]. For the same compound, the composite Z-score in assay [1] is 0.655 (inactive). Also, the z-score was 1.23 in assay [15] and 1.19 (inactive) in assay [17].

As to `O=P(c1ccccc1)(c1ccccc1)N1CC2(CC2)CC(O)(c2ccccc2)C1` (stereo not given), the composite z-score came out at 0.498 with Albumin (Bos taurus); 0.392 in [2]; 0.193 in [3]; 0.835 in assay [4]; 3.3 in assay [5]; 1.19 in assay [6]. The composite z-score in the assay with Sam68 (KHDRBS1) was 0.584; in assay [7] it was -0.31; in [8], 0.462; in [9], 1.11; in assay [10], 0.805; in [11] it was 1.26. Besides, the composite z-score in assay [12] was 0.77; in [13], -0.541; in [14] it was -0.955; in the assay with Lefty1, -1.17; in [16], 0.546. Besides, the composite Z-score in [1] was 0.284 (inactive). In addition, the z-score is 0.542 in assay [15] and 2.44 (inactive) in assay [17].

In the case of `COc1cc2c(cc1O)C=[N+](C)CC2`, the composite z-score was 0.502 in the assay with Albumin (Bos taurus); -0.0377 in assay [2]; -0.133 in assay [3]; 0.329 in assay [4]; -0.4 in assay [5]; -0.93 in assay [6]. The composite z-score was -1.67 with Sam68 (KHDRBS1); 0.185 in [7]; -1.48 in assay [8]; 1.02 in assay [9]; -0.662 in [10]; -0.0048 in [11]. For the same compound, the composite z-score is -1.32 in assay [12]; 0.469 in assay [13]; 1.17 in [14]; 0.495 in the assay with Lefty1; -0.252 in [16]. In assay [1], the composite Z-score was -0.296 (inactive). Also, the z-score is 1.28 in assay [15] and -0.556 (inactive) in assay [17].

As to `COC(=O)[C@@]1(Cc2ccccc2)[C@H]2c3cc(C(=O)N(C)C)[nH]c3C[C@H]2CN1C(=O)c1ccccc1`, the composite z-score with Albumin (Bos taurus) is 0.772; in assay [2], -0.0017; in assay [3], -0.0193; in assay [4], 0.896; in assay [5] it was -0.0769; in [6], 0.0772. In addition, the composite z-score with Sam68 (KHDRBS1) was -1.41; in assay [7], -0.219; in assay [8], -0.394; in assay [9], 0.523; in [10] it was -1.26; in assay [11] it was -0.206. Besides, the composite z-score in assay [12] was -0.0736; in assay [13], -0.426; in assay [14], -0.387; with Lefty1, -1.29; in assay [16] it was -0.09. Further, in [1], the composite Z-score was -0.0667 (inactive). For the same compound, the z-score in assay [15] was 0.825; in [17], 2.27 (inactive).

For the compound `CCCc1cc2c(n1Cc1cccc(Cl)c1)C(C)C1CN(C(=O)c3ccccc3)C(C)(C(=O)OC)C21` (stereo not given), the composite z-score came out at 1.01 with Albumin (Bos taurus); 0.0372 in assay [2]; 0.0293 in assay [3]; 0.797 in assay [4]; 2.68 in [5]; 0.719 in assay [6]. Further, the composite z-score is 0.958 in the assay on Sam68 (KHDRBS1); -1.94 in [7]; 0.298 in [8]; 2.37 in assay [9]; 1.23 in assay [10]; 1.16 in [11]. The composite z-score was 0.989 in [12]; -0.264 in assay [13]; -1.1 in [14]; -0.763 in the assay on Lefty1; 1.44 in assay [16]. In addition, the composite Z-score in [1] is -0.244 (inactive). Moreover, the results for the z-score in assay [15] and in assay [17] were 1.95 and 0.566 (inactive), respectively.

Regarding `CCCc1cc2c(n1Cc1ccc(C)cc1)C(C)C1CN(C(=O)c3ccccc3)C(C)(C(=O)OC)C21` (stereo not given), the composite z-score in the assay with Albumin (Bos taurus) amounted to 0.864; in assay [2] it was 0.773; in assay [3] it was 1.03; in assay [4], 0.803; in assay [5], 2.02; in assay [6], 1.45. Also, the composite z-score in the assay on Sam68 (KHDRBS1) is 0.52; in assay [7], -0.809; in assay [8], 0.453; in [9] it was 2.14; in [10] it was 1.06; in [11], 1.29. The composite z-score in assay [12] is 0.889; in assay [13], 0.66; in assay [14], 0.578; in the assay on Lefty1, -0.544; in [16], 0.833. Further, the composite Z-score in assay [1] was 1.3 (inactive). For the same compound, the z-score in assay [15] was 1.14; in assay [17], -1.17 (inactive).

For the compound `COC(=O)[C@@]1(Cc2ccc(F)cc2)[C@H]2c3cc(C(=O)N(C)C)[nH]c3C[C@H]2CN1C(=O)c1ccccc1`, the composite z-score is 0.659 in the assay with Albumin (Bos taurus); -0.0414 [setting not given] in [2]; -0.0763 [setting not given] in assay [3]; 0.777 in [4]; 0.694 [setting not given] in assay [5]; 0.18 [setting not given] in assay [6]. Also, the composite z-score with Sam68 (KHDRBS1) was 0.361; in assay [7], -0.268; in assay [8] it was 0.419; in [9], 1.8; in [10] it was 0.733; in [11], 0.745. Moreover, the composite z-score in [12] is 0.817; in assay [13], -0.252; in assay [14] it was -0.0573; with Lefty1, -0.855; in [16], 0.186. Also, the composite Z-score in [1] was 0.495 [setting not given] (inactive). For the same compound, the z-score in [15] is 0.843; in assay [17], -0.0137 [setting not given] (inactive).

With `COc1cc2c(cc1O)C(C)N(C)CC2` (stereo not given), the composite z-score is 0.122 with Albumin (Bos taurus); -0.0967 in assay [2]; -0.0877 in assay [3]; 0.545 in assay [4]; 0.594 in [5]; 0.209 in assay [6]. The composite z-score in the assay on Sam68 (KHDRBS1) was -1.24; in assay [7], -0.432; in [8], 0.519; in assay [9], -0.0259; in assay [10] it was -1.17; in assay [11] it was -0.45. For the same compound, the composite z-score in assay [12] is -0.227; in assay [13], -0.114; in [14], 0.0683; in the assay with Lefty1, -0.692; in [16] it was 0.0591. Also, the composite Z-score in [1] is 0.104 (inactive). In addition, the values for the z-score in assay [15] and in assay [17] were 0.599 and -1.06 (inactive), respectively.
